Measurements: ChEMBL document CHEMBL4296182, “CO-ADD screening of NIH NCI Diversity Set V”
For part of these data: Entries with a potency or affinity are not part of this list.

What was measured:
[1] = test system: Staphylococcus aureus; test: Antibacterial activity against Staphylococcus aureus MRSA ATCC 43300 (CO-ADD:GP_020); MIC in CAMBH media using NBS plates, by Resazurin F(560/590); assay type: functional; settings: Concentration 20 uM, ASSAY_TEST Inhibition of Bacterial Growth, detection method Resazurin, Fluorescence (ex560/em590), MEDIA CAMHB, plate type 384well, CORNING #3640, time 18 hr
[2] = test system: Acinetobacter baumannii; test: Antibacterial activity against Acinetobacter baumannii ATCC 19606 (CO-ADD:GN_034); MIC in CAMBH media using NBS plates, by Resazurin F(560/590); assay type: functional; settings: Concentration 20 uM, ASSAY_TEST Inhibition of Bacterial Growth, detection method Resazurin, Fluorescence (ex560/em590), MEDIA CAMHB, plate type 384well, CORNING #3640, time 18 hr
[3] = test system: Escherichia coli; test: Antibacterial activity against Escherichia coli ATCC 25922 (CO-ADD:GN_001); MIC in CAMBH media using NBS plates, by Resazurin F(560/590); assay type: functional; settings: Concentration 20 uM, ASSAY_TEST Inhibition of Bacterial Growth, detection method Resazurin, Fluorescence (ex560/em590), MEDIA CAMHB, plate type 384well, CORNING #3640, time 18 hr
[4] = test system: Klebsiella pneumoniae; settings: Concentration 20 uM; ASSAY_TEST Inhibition of Bacterial Growth; detection method Absorption (OD600); MEDIA CAMHB; plate type 384well; NBS; CORNING #3640; time 18 hr
[5] = test system: Candida albicans; settings: 20 µM
[6] = test system: Cryptococcus neoformans; settings: Concentration 20 uM; ASSAY_TEST Inhibition of Fungal Growth; detection method Resazurin; Absorption (OD600-OD570); plate type 384well; NBS; CORNING #3640

SMILES	Inhibition [1]	Inhibition [2]	Inhibition [3]	Inhibition [4]	Inhibition [5]	Inhibition [6]
COC1OC2COC(c3ccccc3)OC2C(=O)C1NC(=O)c1ccccc1 (stereo not drawn)	8.72%	4.09%	10.65%	10.3%	2.12%	-18.55%
COc1ccc(NC(=O)CC(C)=O)c(OC)c1	5.13%	-8.6%	1.4%	22.3%	0.23%	-3.01%
Cc1csc(NC(=O)c2ccc(C(=O)Nc3nc(C)cs3)cc2)n1	-1.48%	17.46%	2.37%	21.27%	-0.71%	-1.68%
CCCCC(=O)N(CCC)CCC	2.53%	-12.7%	10.06%	7.98%	-2.94%	-14.22%
CN(C)C(=S)/N=c1\ssc(=S)n1Cc1ccco1	13.2%	6.63%	0.6%	0.81%	2.24%	5.1%
O=C(Nc1ccc(Nc2ccncc2)cc1)c1ccc([N+](=O)[O-])cc1	-5.06%	12.27%	7.64%	10.28%	3.08%	-7.15%
C1CCC(NC2=NCCO2)CC1	-4.28%	-18.87%	9.63%	6.74%	-0.27%	-10.7%
CCOC(=O)CC1(C)NC(C(=O)O)C(C)(C)S1 (stereo not drawn)	-14.37%	0.02%	-11.39%	5.07%	3.25%	0.86%
OC(COc1ccc(Cl)cc1)CN1CCN(c2cccc(Cl)c2)CC1 (stereo not drawn)	15.95%	-3.41%	10.45%	10.9%	-0.89%	-14.11%
C=C(C)C/N=C/C1(C)CCC(C)=CO1 (stereo not drawn)	-0.35%	0.87%	-9.37%	5.17%	1.63%	19.3%
Cc1ccc(S(=O)(=O)NNC(=O)C23CCC(CC2)C3)cc1	-6.52%	6.35%	7.26%	14.92%	4.46%	-6.05%
CC(=O)Oc1ccc(C(c2ccc(OC(C)=O)cc2)c2ccccn2)cc1 [BISACODYL]	25.36%	-9.02%	15.4%	14.3%	0.53%	-1.75%
C=CCNc1ncnc2sc(SC)nc12	-6.85%	14.45%	5.94%	7.44%	10.1%	-10.12%
